{"source": "the supplement of paper PMC8728848", "binders": {"B1": {"name": "rEtpA (Escherichia coli) (protein)", "chain": "MNRIYKLKFDKRRNELVVVSEITTGVGNAKATGSVEGEKSPRRGVRAMALSLLSGMMIMAHPAMSANLPTGGQIVAGSGSIQTPSGNQMNIHQNSQNMVANWNSFDIGKGNTVQFDQPSSSAVALNRVVGGGESQIMGNLKANGQVFLVNPNGVLFGEGASVSTSGFVASTRDIKNDDFMNRRYTFSGGQKAGAAIVNQGELTTNAGGYIVLAADRVSNSGTIRTPGGKTVLAASERITLQLDNGGLMSVQVTGDVVNALVENRGLVSARDGQVYLTALGRGMLMNTVLNVSGVVEASGMHRQDGNIVLDGGDSGVVHLSGTLQADNASGQGGKVVVQGKNILLDKGSNITATGGQGGGEVYVGGGWQGKDSNIRNADKVVMQGGARIDVSATQQGNGGTAVLWSDSYTNFHGQISAKGGETGGNGGRVETSSHGNLQAFGTVSASAKKGKAGNWLLDSADITIVNGSNVSKTETTQSPPHTQFAPTAAGSAVSNTSINNRLNNGTSVTILTHRTRTGTAQGGNITVNAAINKSNGSDVNLTLQAGGNITVNNSITSTEGKLNVNLSGARTSNGSITISNNANITTNGGDITVGTTNTSNRVNISINNTTLNASNGNIQLTGTGTDSGILFAGNNRLTASNIALTGNSTSGNAINLTGTATLNATNNITLTGSSTSGNAINLKGNNTLTASNITLTGESTSGNAINLTDTTGTTTLNATNNITMQGTRVQIKHSNITAGNFALNATVAGSEISNTTLTATNNINLAAKTNSASSGVYLKDARITSTNGSITANGTATANGKATHLDGNVTLNASNGRIKLTGNGHGSASGILFAGNNRLTASNIALTGNSTSGNAINLTGTATLNATNDITLTGSSTSGNAINLTGTATLNATNNITLTGSSTSGNAINLKGNNTLTASNITLTGESTSGNAINLTDTTGTTTLNATNNITMQGTRVQIKHSNITAGNFALNATVAGSEISNTTLTATNNINLAAKTNSASSGVYLKDARITSTNGSITANGTATANGKATHLDGNVTLNASNGRIKLTGNGHGSASGILFAGNNRLTASNIALTGNSTSGNAINLTGTATLNATNDITLTGSSTSGNAINLTGTATLNATNNITLTGSSTSGNAINLKGNNTLTASNITLTGESTSGNAINLTDTTGTTTLNATNNITMQGTRVQIKHSNITAGNFALNATVAGSEISNTTLTATNNINLAAKTNSASSGVYLKDARITSTNGSITANGTATANGKATHLDGNVTLNASNGRIKLTGNGHGSASGILFAGNNRLTASNIALTGNSTSGNAINLTGTATLNATNDITLTGSSTSGNAINLTGTATLNATNNITLTGSSTSGNAINLKGNNTLTASNITLTGESTSGNAINLTDTTGTTTLNATNNITMQGTRVQIKHSNITAGNFALNATVAGSEISNTTLTATNNINLAAKTNSASSGVYLKDARITSTNGSITTNGTATANGKATHLDGNVTLNASNGRIKLTGNGHGSASGILFAGNNRLTASNIALTGNSTSGNAINLTGTATLNATNDITLTGSSTSGNAINLTGTATLNATNNITLTGSSTSGNAINLKGNNTLTASNITLTGESTSGNAINLTDTTGTTTLNATNNITMQGTRVQIKHSNITAGNFALNATVAGSEISNTTLTATNNINLAAKTNSASSGVYLKDARITSTNGSITANGTAPANDNATYLDGNVTLNASNGSIKLTGNGNGSTSGILFAGNNTLTASNITLTGNSEVYWQKLGPEQKLISEEDLNSAVDHHHHHH"}}, "assay_in_all_cases": "glycan array binding signal (z-score within array); higher = stronger binding", "conditions_in_all_cases": "glycan notation: IUPAC condensed, linker removed", "key": {"[1]": {"molecular_target": "GlcA3S(b1-3)Gal(b1-4)GlcNAc(b1-2)Man", "summary_of_the_method": "(§1)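 Negative Z-scores can be read as non-binding. The Z-score is calculated within each array and then averaged across arrays of one protein sequence at different concentrations or buffers and across linkers. Arrays, 3228 in all, were curated from the Consortium for Functional Glycomics database and kept only where the protein sequence was available.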"}, "[2]": {"molecular_target": "GlcNAc(a1-4)Gal(b1-3)GlcNAc", "summary_of_the_method": "as §1"}, "[3]": {"molecular_target": "GlcNAc(a1-4)Gal(b1-4)GalNAc", "summary_of_the_method": "as §1"}, "[4]": {"molecular_target": "GlcNAc(a1-4)Gal(b1-4)GlcNAc", "summary_of_the_method": "as §1"}, "[5]": {"molecular_target": "GlcNAc(a1-4)Gal(b1-4)GlcNAc(b1-3)Gal(b1-4)Glc", "summary_of_the_method": "as §1"}, "[6]": {"molecular_target": "GlcNAc(a1-4)Gal(b1-4)GlcNAc(b1-3)Gal(b1-4)GlcNAc", "summary_of_the_method": "as §1"}, "[7]": {"molecular_target": "GlcNAc(a1-4)Gal(b1-4)GlcNAc(b1-3)Gal(b1-4)GlcNAc(b1-3)Gal(b1-4)GlcNAc", "summary_of_the_method": "as §1"}, "[8]": {"molecular_target": "GlcNAc(a1-4)Gal(b1-4)GlcNAc(b1-3)Gal(b1-4)[Fuc(a1-3)]GlcNAc(b1-3)Gal(b1-4)[Fuc(a1-3)]GlcNAc", "summary_of_the_method": "as §1"}, "[9]": {"molecular_target": "GlcNAc(b1-3)[GlcNAc(b1-6)]Gal(b1-4)GlcNAc", "summary_of_the_method": "as §1"}, "[10]": {"molecular_target": "GlcNAc(b1-6)Gal(b1-4)GlcNAc", "summary_of_the_method": "as §1"}, "[11]": {"molecular_target": "Kdn(a2-3)Gal(b1-3)GlcNAc", "summary_of_the_method": "as §1"}, "[12]": {"molecular_target": "Man(a1-2)Man(a1-3)[Man(a1-2)Man(a1-6)]Man(a1-6)[Man(a1-2)Man(a1-2)Man(a1-3)]Man(b1-4)GlcNAc(b1-4)GlcNAc", "summary_of_the_method": "as §1"}, "[13]": {"molecular_target": "Neu5Ac(a2-3)Gal(b1-3)GlcNAc(b1-2)[Neu5Ac(a2-3)Gal(b1-3)GlcNAc(b1-4)]Man(a1-6)[Neu5Ac(a2-3)Gal(b1-3)GlcNAc(b1-2)Man(a1-3)]Man(b1-4)GlcNAc(b1-4)GlcNAc", "summary_of_the_method": "as §1"}, "[14]": {"molecular_target": "Neu5Ac(a2-3)Gal(b1-3)[Fuc(a1-4)]GlcNAc(b1-3)Gal(b1-4)[Fuc(a1-3)]GlcNAc", "summary_of_the_method": "as §1"}, "[15]": {"molecular_target": "Neu5Ac(a2-3)Gal(b1-4)GlcNAc(b1-2)Man(a1-3)[Neu5Ac(a2-6)Gal(b1-4)GlcNAc(b1-2)Man(a1-6)]Man(b1-4)GlcNAc(b1-4)GlcNAc", "summary_of_the_method": "as §1"}, "[16]": {"molecular_target": "Neu5Ac(a2-3)Gal(b1-4)GlcNAc(b1-3)Gal(b1-4)GlcNAc(b1-3)GalNAc", "summary_of_the_method": "as §1"}, "[17]": {"molecular_target": "Neu5Ac(a2-3)Gal6S(b1-4)GlcNAc", "summary_of_the_method": "as §1"}, "[18]": {"molecular_target": "Neu5Ac(a2-6)Gal", "summary_of_the_method": "as §1"}, "[19]": {"molecular_target": "Neu5Ac(a2-8)Neu5Ac(a2-3)[GalNAc(b1-4)]Gal(b1-4)Glc", "summary_of_the_method": "as §1"}, "[20]": {"molecular_target": "Neu5Gc(a2-3)Gal(b1-4)GlcNAc", "summary_of_the_method": "as §1"}, "[21]": {"molecular_target": "Neu5Gc(a2-6)Gal(b1-4)GlcNAc", "summary_of_the_method": "as §1"}, "[22]": {"molecular_target": "Neu5Gc(a2-8)Neu5Ac(a2-3)Gal(b1-4)GlcNAc", "summary_of_the_method": "as §1"}, "[23]": {"molecular_target": "Neu5Gc(a2-8)Neu5Gc(a2-3)Gal(b1-4)GlcNAc(b1-3)Gal(b1-4)GlcNAc", "summary_of_the_method": "as §1"}}, "note": "This excerpt belongs to a sample that is enriched for the strongest signals."}
{"binder": "B1", "values": [{"measurement": "glycan array binding signal (z-score)", "setting": "[1]", "value": -0.154}, {"measurement": "glycan array binding signal (z-score)", "setting": "[2]", "value": 2.45}, {"measurement": "glycan array binding signal (z-score)", "setting": "[3]", "value": 10.8}, {"measurement": "glycan array binding signal (z-score)", "setting": "[4]", "value": 5.29}, {"measurement": "glycan array binding signal (z-score)", "setting": "[5]", "value": 4.48}, {"measurement": "glycan array binding signal (z-score)", "setting": "[6]", "value": 7.75}, {"measurement": "glycan array binding signal (z-score)", "setting": "[7]", "value": 10.9}, {"measurement": "glycan array binding signal (z-score)", "setting": "[8]", "value": 6.35}, {"measurement": "glycan array binding signal (z-score)", "setting": "[9]", "value": -0.354}, {"measurement": "glycan array binding signal (z-score)", "setting": "[10]", "value": -0.395}, {"measurement": "glycan array binding signal (z-score)", "setting": "[11]", "value": 0.581}, {"measurement": "glycan array binding signal (z-score)", "setting": "[12]", "value": -0.275}, {"measurement": "glycan array binding signal (z-score)", "setting": "[13]", "value": -0.163}, {"measurement": "glycan array binding signal (z-score)", "setting": "[14]", "value": -0.21}, {"measurement": "glycan array binding signal (z-score)", "setting": "[15]", "value": -0.305}, {"measurement": "glycan array binding signal (z-score)", "setting": "[16]", "value": -0.38}, {"measurement": "glycan array binding signal (z-score)", "setting": "[17]", "value": 0.188}, {"measurement": "glycan array binding signal (z-score)", "setting": "[18]", "value": 8.28}, {"measurement": "glycan array binding signal (z-score)", "setting": "[19]", "value": 0.026}, {"measurement": "glycan array binding signal (z-score)", "setting": "[20]", "value": -0.194}, {"measurement": "glycan array binding signal (z-score)", "setting": "[21]", "value": 0.192}, {"measurement": "glycan array binding signal (z-score)", "setting": "[22]", "value": -0.108}, {"measurement": "glycan array binding signal (z-score)", "setting": "[23]", "value": -0.353}]}
